± gives the standard deviation.

What all share (settings): modulator concentration 10 µM
The test system of experiment [1] is RAW-Dual (murine macrophage reporter line). Description: NF-kB reporter (SEAP) activity fold change vs agonist alone; higher = enhanced NF-kB activity. In outline: (§1)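 RAW-Dual murine macrophage reporter cells were plated at 50 000 per well in 384-well plates, pin-transferred compound to 10 μM final, and pre-incubated for 1 hour at 37 °C before a PRR agonist was added and the cells incubated overnight. NF-κB activity was read from supernatant SEAP with QUANTI-Blue at 620 nm absorbance, and IRF activity from Lucia luciferase with QUANTI-Luc by luminescence. Each signal was expressed as fold change by dividing by the mean agonist-only control on the same plate. Two replicate plates were averaged, with errors obtained by propagation.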

Experiment [2] shares this test system. The experiment in a line: IRF reporter (Lucia luciferase) activity fold change vs agonist alone; higher = enhanced IRF activity. In outline: as §1
Experiment [3] shares this test system. Description: viability score (confluency relative to resting cells, overnight) (fraction); higher = more viable, active = viable (0.7 or more). Summed up: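 Confluency was the readout: RAW-Dual macrophages were imaged with IncuCyte after an overnight exposure to compound at 10 μM final. IncuCyte software produced two masks over all imaged wells. The viability score expresses confluency against resting cells, and both masks had to exceed 70% of resting cells for a compound to meet the cutoff.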

Setting [4] is: agonist: CpG ODN 1826 0.5 ug/mL.

Turning to `CC(=O)Oc1ccc(C=Cc2cc(OC(C)=O)cc(OC(C)=O)c2)cc1`, the NF-kB reporter in experiment [1] (setting [4]) was found to be 1.12 ± 0.069; in experiment [1] (agonist: LPS 0.1 ug/mL), 1.15 ± 0.073; in experiment [1] (agonist: MPLA […]) it was 1.12 ± 0.092. The IRF reporter in experiment [2] (agonist: 3'3'-cGAMP 10 ug/mL) amounted to 0.87 ± 0.029; in experiment [2] (agonist: LPS 0.1 ug/mL), 0.953 ± 0.088; in experiment [2] (agonist: MPLA […]), 0.896 ± 0.093. In addition, the viability score in experiment [3] is 1 (active).

On to `O=C1NC(=O)C(=Cc2cc(Br)ccc2OCc2ccc(Cl)cc2Cl)C(=O)N1`, for which the NF-kB reporter in experiment [1] (setting [4]) was 0.887 ± 0.05; in experiment [1] (agonist: LPS 0.1 ug/mL), 0.945 ± 0.071; in experiment [1] (agonist: MPLA […]), 0.794 ± 0.058. In addition, the IRF reporter in experiment [2] (agonist: 3'3'-cGAMP 10 ug/mL) was 0.949 ± 0.033; in experiment [2] (agonist: LPS 0.1 ug/mL), 0.751 ± 0.11; in experiment [2] (agonist: MPLA […]), 0.822 ± 0.16. Further, in experiment [3], the viability score was 0.991 (active).

As for `Cc1cc(C(=O)N2C3CCC2c2cncnc2C3)c(C)o1` (stereo not drawn), the NF-kB reporter is 1.03 ± 0.087 in experiment [1] (setting [4]), 1.06 ± 0.092 in experiment [1] (agonist: LPS 0.1 ug/mL) and 1 ± 0.036 in experiment [1] (agonist: MPLA […]). For the same compound, the IRF reporter in experiment [2] (agonist: 3'3'-cGAMP 10 ug/mL) is 0.974 ± 0.066; in experiment [2] (agonist: LPS 0.1 ug/mL), 0.94 ± 0.06; in experiment [2] (agonist: MPLA […]), 0.832 ± 0.13. In addition, the viability score in experiment [3] was 0.999 (active).

For the compound `Fc1ccc(CNCCc2c[nH]c3ccccc23)cc1`, the NF-kB reporter in experiment [1] (setting [4]) was determined as 0.733 ± 0.32; in experiment [1] (agonist: LPS 0.1 ug/mL) it was 1.08 ± 0.15; in experiment [1] (agonist: MPLA […]) it was 0.955 ± 0.075. Also, the results for the IRF reporter in experiment [2] (agonist: 3'3'-cGAMP 10 ug/mL), in experiment [2] (agonist: LPS 0.1 ug/mL) and in experiment [2] (agonist: MPLA […]) were 0.751 ± 0.063, 1.1 ± 0.12 and 1.29 ± 0.28, respectively. Besides, the viability score in experiment [3] was 0.599 (inactive).

For `CC12CCC3C(CCC4CC(=O)CCC43C)C1CCC2=O` (stereo not drawn), the NF-kB reporter turned out to be 1.29 ± 0.32 in experiment [1] (setting [4]), 1.03 ± 0.058 in experiment [1] (agonist: LPS 0.1 ug/mL) and 0.933 ± 0.075 in experiment [1] (agonist: MPLA […]). In addition, the IRF reporter in experiment [2] (agonist: 3'3'-cGAMP 10 ug/mL) was found to be 1.04 ± 0.044; in experiment [2] (agonist: LPS 0.1 ug/mL), 1.23 ± 0.18; in experiment [2] (agonist: MPLA […]), 1.23 ± 0.17. Further, in experiment [3], the viability score was 0.997 (active).

With `CN1C(=O)C(=Cc2nc3ccccc3c(=O)n2-c2ccccc2)c2ccccc21`, the NF-kB reporter was determined as 1.01 ± 0.088 in experiment [1] (setting [4]), 0.867 ± 0.097 in experiment [1] (agonist: LPS 0.1 ug/mL) and 1.65 ± 0.63 in experiment [1] (agonist: MPLA […]). Further, the IRF reporter in experiment [2] (agonist: 3'3'-cGAMP 10 ug/mL) came to 1.08 ± 0.052; in experiment [2] (agonist: LPS 0.1 ug/mL) it was 1.32 ± 0.23; in experiment [2] (agonist: MPLA […]) it was 1.29 ± 0.24. The viability score in experiment [3] was 1.05 (active).

`Cc1noc(C)c1CC(=O)N1CCCSCC1CN1CCCC1` (stereo not drawn): the values for the NF-kB reporter in experiment [1] (setting [4]), in experiment [1] (agonist: LPS 0.1 ug/mL) and in experiment [1] (agonist: MPLA […]) were 0.943 ± 0.093, 1.03 ± 0.083 and 0.906 ± 0.04, respectively. Besides, the IRF reporter turned out to be 1.1 ± 0.065 in experiment [2] (agonist: 3'3'-cGAMP 10 ug/mL), 1.09 ± 0.11 in experiment [2] (agonist: LPS 0.1 ug/mL) and 0.972 ± 0.14 in experiment [2] (agonist: MPLA […]). For the same compound, the viability score in experiment [3] was 1 (active).

In the case of `COc1cc(C2c3cc4c(c(O)c3CC3COC(=O)C32)OCO4)cc(OC)c1OC` (stereo not drawn), the NF-kB reporter in experiment [1] (setting [4]) stood at 2.38 ± 0.14; in experiment [1] (agonist: LPS 0.1 ug/mL) it was 1.31 ± 0.086; in experiment [1] (agonist: MPLA […]), 2.08 ± 0.14. Further, the values for the IRF reporter in experiment [2] (agonist: 3'3'-cGAMP 10 ug/mL), in experiment [2] (agonist: LPS 0.1 ug/mL) and in experiment [2] (agonist: MPLA […]) were 0.0984 ± 0.0043, 1.75 ± 0.2 and 1.92 ± 0.17, respectively. Besides, the viability score in experiment [3] was 0.735 (active).

With `COc1ccc(CCNCc2ccc3ccccc3c2)cc1OC`, the results for the NF-kB reporter in experiment [1] (setting [4]), in experiment [1] (agonist: LPS 0.1 ug/mL) and in experiment [1] (agonist: MPLA […]) were 0.42 ± 0.095, 0.762 ± 0.058 and 0.849 ± 0.08, respectively. Also, the IRF reporter was 0.893 ± 0.045 in experiment [2] (agonist: 3'3'-cGAMP 10 ug/mL), 1.17 ± 0.12 in experiment [2] (agonist: LPS 0.1 ug/mL) and 1.24 ± 0.14 in experiment [2] (agonist: MPLA […]). Besides, the viability score in experiment [3] was 0.984 (active).

With `Cc1ccc(-c2nn(-c3ccccc3)cc2C=C2C(=O)NC(=S)NC2=O)o1`, the figures for the NF-kB reporter in experiment [1] (setting [4]), in experiment [1] (agonist: LPS 0.1 ug/mL) and in experiment [1] (agonist: MPLA […]) were 1.03 ± 0.3, 1.01 ± 0.11 and 0.898 ± 0.071, respectively. For the same compound, the values for the IRF reporter in experiment [2] (agonist: 3'3'-cGAMP 10 ug/mL), in experiment [2] (agonist: LPS 0.1 ug/mL) and in experiment [2] (agonist: MPLA […]) were 0.968 ± 0.057, 1.27 ± 0.2 and 1.25 ± 0.13, respectively. For the same compound, the viability score in experiment [3] was 1 (active).

For the compound `CCC1(C)CC(=O)NC(=O)C1`, the NF-kB reporter was found to be 0.907 ± 0.15 in experiment [1] (setting [4]), 0.842 ± 0.14 in experiment [1] (agonist: LPS 0.1 ug/mL) and 0.941 ± 0.054 in experiment [1] (agonist: MPLA […]). Also, the IRF reporter in experiment [2] (agonist: 3'3'-cGAMP 10 ug/mL) is 0.899 ± 0.073; in experiment [2] (agonist: LPS 0.1 ug/mL), 1.02 ± 0.11; in experiment [2] (agonist: MPLA […]), 1.11 ± 0.16. For the same compound, in experiment [3], the viability score is 0.985 (active).

For `Cl.N=C(N)NN`, the NF-kB reporter in experiment [1] (setting [4]) was 0.983 ± 0.15; in experiment [1] (agonist: LPS 0.1 ug/mL), 1.02 ± 0.29; in experiment [1] (agonist: MPLA […]), 0.917 ± 0.064. The results for the IRF reporter in experiment [2] (agonist: 3'3'-cGAMP 10 ug/mL), in experiment [2] (agonist: LPS 0.1 ug/mL) and in experiment [2] (agonist: MPLA […]) were 0.892 ± 0.034, 1.38 ± 0.27 and 1.25 ± 0.21, respectively. The viability score in experiment [3] was 0.997 (active).

Consider `CC[C@@H](C(N)=O)N1CCCC1=O`, for which the NF-kB reporter came to 1.04 ± 0.1 in experiment [1] (setting [4]), 1.05 ± 0.059 in experiment [1] (agonist: LPS 0.1 ug/mL) and 0.993 ± 0.056 in experiment [1] (agonist: MPLA […]). Moreover, the IRF reporter in experiment [2] (agonist: 3'3'-cGAMP 10 ug/mL) is 1.06 ± 0.17; in experiment [2] (agonist: LPS 0.1 ug/mL), 0.88 ± 0.075; in experiment [2] (agonist: MPLA […]), 0.863 ± 0.15. In addition, in experiment [3], the viability score is 1 (active).

Take `COC12CC(COC(=O)c3cncc(Br)c3)CN(C)C1Cc1cn(C)c3cccc2c13` (stereo not drawn): the NF-kB reporter was found to be 1.02 ± 0.11 in experiment [1] (setting [4]), 1.01 ± 0.078 in experiment [1] (agonist: LPS 0.1 ug/mL) and 1.03 ± 0.13 in experiment [1] (agonist: MPLA […]). In addition, the values for the IRF reporter in experiment [2] (agonist: 3'3'-cGAMP 10 ug/mL), in experiment [2] (agonist: LPS 0.1 ug/mL) and in experiment [2] (agonist: MPLA […]) were 0.905 ± 0.065, 1.16 ± 0.11 and 1.19 ± 0.16, respectively. In experiment [3], the viability score was 1.04 (active).

Values taken from the supplement of paper PMC10646978.
